Laboratory results taken from PubChem BioAssay (EPA / NIEHS).
Active and inactive are the calls of the source. How the source made its calls: active means hit-call score of the fitted dose curve at least 0.9, where 1 is the maximum; inactive means score below 0.9.

Key:
[1] = ATG_E_Box_CIS: Attagene CIS-FACTORIAL HepG2 Assay for human Enhancer Box (E-box) (AID 2282936); conditions: HepG2 E-box cis-reporter transcription, actives raise or lower the signal
Summary of the method: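 HepG2 cells transiently transfected with multiplexed cis-element reporter units, dosed 24 h; reporter mRNA quantified by RT-PCR, 6-FAM labelling, HpaI digestion and capillary electrophoresis. E-box (USF1) signal fitted bidirectionally vs DMSO.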

[2] = ATG_M_61_CIS: Attagene CIS-FACTORIAL HepG2 Assay for M61 Transcription Factor (Internal Marker) (AID 2282937); conditions: HepG2 Attagene CIS-FACTORIAL M61 internal marker reporter; actives raise or lower the signal
Summary of the method: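 Using transiently transfected HepG2 liver cells, reporter transcript levels were assessed 24 h post-dosing by RT-PCR and capillary electrophoresis. Changes in either direction were fitted relative to DMSO controls.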

[3] = ATG_EGR_CIS: Attagene CIS-FACTORIAL HepG2 Assay for human Early Growth Response 1 (EGR1) (AID 2282938); conditions: HepG2 Attagene CIS-FACTORIAL EGR reporter mRNA; actives raise or lower the signal
Summary of the method: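 Fluorescent capillary-electrophoresis signal of reporter cDNA fragments serves as read-out. HepG2 cells bear transiently transfected cis-promoter reporter units and are exposed 24 h; gain- or loss-of-signal is fitted against DMSO.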

[4] = ATG_M_19_CIS: Attagene CIS-FACTORIAL HepG2 Assay for M19 Transcription Factor (Internal Marker) (AID 2282939); conditions: HepG2 Attagene CIS-FACTORIAL M19 internal marker reporter; actives raise or lower the signal
Summary of the method: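 In this multiplexed cell assay, transiently transfected HepG2 reporter units report endogenous transcription-factor activity; after 24 hours of treatment, labelled reporter cDNA fragments are quantified by capillary electrophoresis and fitted bidirectionally against DMSO.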

[5] = ATG_Ets_CIS: Attagene CIS-FACTORIAL HepG2 Assay for human Erythroblast Transformation Specific (ETS) (AID 2282941); conditions: HepG2 ETS cis-reporter transcription, actives raise or lower the signal
Summary of the method: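 HepG2 cells transiently transfected with cis-promoter reporter transcription units were dosed for 24 h; reporter mRNA was measured by RT-PCR, 6-FAM primer extension, HpaI digestion and capillary electrophoresis, with bidirectional fitting against DMSO baseline.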

[6] = target: Hepatocyte nuclear factor 3-beta (Homo sapiens) (UniProt Q9Y261); assay: ATG_FoxA2_CIS: Attagene CIS-FACTORIAL HepG2 Assay for human Forkhead box A2 (FOXA2) (AID 2282942); conditions: HepG2 cis-reporter transcription factor activity, 24 h; actives raise or lower the signal
Sequence of Hepatocyte nuclear factor 3-beta (Homo sapiens) (Q9Y261 whole entry, looked up, the tested form may be a part): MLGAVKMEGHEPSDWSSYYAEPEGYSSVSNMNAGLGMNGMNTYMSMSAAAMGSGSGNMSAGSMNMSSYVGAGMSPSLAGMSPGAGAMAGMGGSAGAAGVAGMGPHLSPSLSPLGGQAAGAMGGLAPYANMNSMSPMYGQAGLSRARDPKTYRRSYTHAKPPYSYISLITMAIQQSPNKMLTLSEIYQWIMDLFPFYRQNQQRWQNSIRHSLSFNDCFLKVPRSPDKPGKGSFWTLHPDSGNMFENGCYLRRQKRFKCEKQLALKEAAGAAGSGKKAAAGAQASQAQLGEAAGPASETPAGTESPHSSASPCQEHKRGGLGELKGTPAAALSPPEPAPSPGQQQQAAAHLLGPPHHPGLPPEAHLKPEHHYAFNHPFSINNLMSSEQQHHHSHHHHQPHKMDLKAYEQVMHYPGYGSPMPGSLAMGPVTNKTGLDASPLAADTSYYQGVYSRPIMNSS
Summary of the method: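 Fluorescence signal of reporter cDNA fragments, separated by capillary electrophoresis, reflects endogenous transcription factor activity in transfected HepG2 after 24 h. Both increases and decreases fitted against DMSO.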

[7] = ATG_FoxO_CIS: Attagene CIS-FACTORIAL HepG2 Assay for human Forkhead box O (FoxO) (AID 2282943); conditions: HepG2 Attagene cis-reporter, FoxO element, mRNA; actives raise or lower the signal
Summary of the method: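 HepG2 cells transiently transfected with cis-element-driven reporter units report endogenous FoxO activity. After 24 h chemical exposure, reporter mRNA quantified by RT-PCR, fluorescent labeling, HpaI digestion and capillary electrophoresis; bidirectional fit versus DMSO.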

[8] = ATG_GATA_CIS: Attagene CIS-FACTORIAL HepG2 Assay for human GATA Binding Protein (AID 2282944); conditions: HepG2 GATA cis-element reporter, Attagene multiplex mRNA; actives raise or lower the signal
Summary of the method: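 Measures endogenous transcription factor-driven reporter mRNA in HepG2 cells transiently carrying cis-regulated constructs. 24 h dosing; RNA via oligo(dT) reverse transcription, PCR, HpaI digestion, capillary electrophoresis; fitted relative to DMSO.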

[9] = ATG_GLI_CIS: Attagene CIS-FACTORIAL HepG2 Assay for human Zinc Finger Protein GLI1 (AID 2282945); conditions: HepG2, Attagene cis-factorial reporter mRNA, GLI element; actives raise or lower the signal
Summary of the method: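 Transiently transfected HepG2 cells report endogenous transcription factor activity via cis-element-driven reporter units. After 24 h compound exposure, reporter mRNA was measured by RT-PCR with capillary electrophoresis; bidirectional fitting against DMSO baseline.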

[10] = target: Bile acid receptor (Homo sapiens) (UniProt Q96RI1); assay: ATG_IR1_CIS: Attagene CIS-FACTORIAL HepG2 Assay for human Nuclear Receptor Subfamily 1 Group H Member 4 (NR1H4), IR1 submotif (AID 2282946); conditions: IR1 reporter transcription, actives raise or lower the signal
Sequence of Bile acid receptor (Homo sapiens) (Q96RI1 whole entry, looked up): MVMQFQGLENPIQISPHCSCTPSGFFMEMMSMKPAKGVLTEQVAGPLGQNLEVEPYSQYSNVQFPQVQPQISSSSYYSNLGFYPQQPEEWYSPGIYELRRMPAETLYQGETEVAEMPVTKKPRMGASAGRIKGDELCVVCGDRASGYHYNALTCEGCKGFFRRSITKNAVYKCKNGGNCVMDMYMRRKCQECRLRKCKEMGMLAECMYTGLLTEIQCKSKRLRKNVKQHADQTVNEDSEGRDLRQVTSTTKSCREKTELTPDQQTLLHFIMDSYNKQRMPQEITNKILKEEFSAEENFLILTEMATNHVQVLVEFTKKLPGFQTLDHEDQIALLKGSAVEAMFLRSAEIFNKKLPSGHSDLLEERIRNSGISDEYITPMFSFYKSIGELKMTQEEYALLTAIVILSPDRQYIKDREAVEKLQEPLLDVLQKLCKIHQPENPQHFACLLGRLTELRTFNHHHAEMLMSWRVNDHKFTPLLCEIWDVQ
Summary of the method: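 HepG2 cells transiently transfected with multiple cis-promoter-driven reporter units to measure endogenous transcription factor activity; 24 h exposure. Reporter mRNA read by RT-PCR, FAM labelling, HpaI digestion and capillary electrophoresis. Bidirectional fit versus DMSO.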

[11] = ATG_GRE_CIS: Attagene CIS-FACTORIAL HepG2 Assay for human Glucocorticoid Response Elements (GRE) (AID 2282947); conditions: HepG2 GRE cis-reporter, Attagene multiplex mRNA; actives raise or lower the signal
Summary of the method: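 Transiently transfected HepG2 cells carrying GRE cis-reporter units (endogenous TF activity) dosed 24 h; reporter mRNA quantified by RT-PCR, 6-FAM labelling, HpaI digestion and capillary electrophoresis. Bidirectional fit versus DMSO baseline.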

[12] = ATG_M_32_CIS: Attagene CIS-FACTORIAL HepG2 Assay for M32 Transcription Factor (Internal Marker) (AID 2282949); conditions: HepG2 Attagene cis-factorial M32 reporter, mRNA; actives raise or lower the signal;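 further: background control marker of the multiplexed CIS panel rather than a real target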
Summary of the method: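 HepG2 cells transiently transfected with multiplexed cis-regulated reporter units, dosed 24 h. Reporter mRNA quantified by RT-PCR, 6-FAM labelling, HpaI digestion and capillary electrophoresis; bidirectional fit vs DMSO.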

[13] = ATG_M_06_CIS: Attagene CIS-FACTORIAL HepG2 Assay for M06 Transcription Factor (Internal Marker) (AID 2282950); conditions: HepG2 Attagene CIS-FACTORIAL M06 internal marker reporter; actives raise or lower the signal
Summary of the method: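 One of many multiplexed endpoints: HepG2 reporter mRNA after 24 h dosing, detected by RT-PCR and capillary electrophoresis fluorescence; gain or loss of signal analysed against DMSO.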

[14] = target: Hypoxia-inducible factor 1-alpha (Homo sapiens) (UniProt Q16665); assay: ATG_HIF1a_CIS: Attagene CIS-FACTORIAL HepG2 Assay for human Hypoxia Inducible Factor 1 (HIF1A) (AID 2282951); conditions: HepG2 Attagene cis-factorial HIF1a reporter transcription; actives raise or lower the signal
Sequence of Hypoxia-inducible factor 1-alpha (Homo sapiens) (Q16665 whole entry, looked up): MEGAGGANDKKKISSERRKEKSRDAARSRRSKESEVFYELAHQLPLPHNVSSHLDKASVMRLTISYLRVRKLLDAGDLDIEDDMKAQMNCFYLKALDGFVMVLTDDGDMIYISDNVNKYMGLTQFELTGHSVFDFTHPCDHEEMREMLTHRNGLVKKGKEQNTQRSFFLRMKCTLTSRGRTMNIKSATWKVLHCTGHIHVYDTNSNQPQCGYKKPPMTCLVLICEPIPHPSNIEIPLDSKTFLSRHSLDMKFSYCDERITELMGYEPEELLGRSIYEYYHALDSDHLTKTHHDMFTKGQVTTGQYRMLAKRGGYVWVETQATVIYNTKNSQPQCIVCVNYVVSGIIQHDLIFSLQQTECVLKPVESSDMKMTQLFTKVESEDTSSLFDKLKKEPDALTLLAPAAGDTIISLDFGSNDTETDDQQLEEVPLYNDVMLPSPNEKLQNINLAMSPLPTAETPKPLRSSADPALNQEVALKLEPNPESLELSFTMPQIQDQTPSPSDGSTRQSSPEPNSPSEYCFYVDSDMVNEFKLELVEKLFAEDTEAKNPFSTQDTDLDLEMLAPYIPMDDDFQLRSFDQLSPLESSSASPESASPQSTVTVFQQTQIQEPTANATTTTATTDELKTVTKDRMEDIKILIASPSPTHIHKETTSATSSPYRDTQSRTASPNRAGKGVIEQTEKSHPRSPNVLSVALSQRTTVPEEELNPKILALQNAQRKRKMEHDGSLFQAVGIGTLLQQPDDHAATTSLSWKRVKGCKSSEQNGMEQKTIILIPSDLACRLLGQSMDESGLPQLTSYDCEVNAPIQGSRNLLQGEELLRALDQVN
Summary of the method: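 Endogenous-TF cis reporter readout, human HepG2 cells, 24 h incubation; mRNA detected via RT-PCR and capillary electrophoresis fluorescence; DMSO-normalised bidirectional fitting.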

[15] = target: Hepatocyte nuclear factor 6 (Homo sapiens) (UniProt Q9UBC0); assay: ATG_HNF6_CIS: Attagene CIS-FACTORIAL HepG2 Assay for human Hepatocyte Nuclear Factor 6 (HNF6) (AID 2282952); conditions: HepG2 Attagene cis-factorial HNF6 reporter transcription; actives raise or lower the signal
Sequence of Hepatocyte nuclear factor 6 (Homo sapiens) (Q9UBC0 whole entry, looked up): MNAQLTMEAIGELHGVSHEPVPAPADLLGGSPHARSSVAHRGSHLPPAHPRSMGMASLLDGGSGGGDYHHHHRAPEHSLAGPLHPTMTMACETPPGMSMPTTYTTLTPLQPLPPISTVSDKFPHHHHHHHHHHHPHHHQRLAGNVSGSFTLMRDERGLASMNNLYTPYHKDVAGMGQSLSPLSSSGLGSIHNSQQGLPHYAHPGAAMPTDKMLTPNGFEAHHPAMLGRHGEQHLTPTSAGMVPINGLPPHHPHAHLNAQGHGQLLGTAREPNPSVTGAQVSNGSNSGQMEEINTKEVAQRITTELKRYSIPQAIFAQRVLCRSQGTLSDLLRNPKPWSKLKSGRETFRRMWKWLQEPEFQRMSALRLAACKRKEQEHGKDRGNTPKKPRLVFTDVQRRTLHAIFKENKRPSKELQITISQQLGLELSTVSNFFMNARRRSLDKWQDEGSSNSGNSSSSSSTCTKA
Summary of the method: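 Multiplexed mRNA reporter assay in transfected HepG2; 24 h dosing; RT-PCR plus capillary electrophoresis fluorescence; DMSO-referenced bidirectional curve fitting.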

[16] = target: Heat shock factor protein 1 (Homo sapiens) (UniProt Q00613); assay: ATG_HSE_CIS: Attagene CIS-FACTORIAL HepG2 Assay for human Heat Shock Transcription Factor 1 (HSE) (AID 2282953); conditions: HepG2 HSE cis-reporter, Attagene RNA transcription; actives raise or lower the signal
Sequence of Heat shock factor protein 1 (Homo sapiens) (Q00613 whole entry, looked up): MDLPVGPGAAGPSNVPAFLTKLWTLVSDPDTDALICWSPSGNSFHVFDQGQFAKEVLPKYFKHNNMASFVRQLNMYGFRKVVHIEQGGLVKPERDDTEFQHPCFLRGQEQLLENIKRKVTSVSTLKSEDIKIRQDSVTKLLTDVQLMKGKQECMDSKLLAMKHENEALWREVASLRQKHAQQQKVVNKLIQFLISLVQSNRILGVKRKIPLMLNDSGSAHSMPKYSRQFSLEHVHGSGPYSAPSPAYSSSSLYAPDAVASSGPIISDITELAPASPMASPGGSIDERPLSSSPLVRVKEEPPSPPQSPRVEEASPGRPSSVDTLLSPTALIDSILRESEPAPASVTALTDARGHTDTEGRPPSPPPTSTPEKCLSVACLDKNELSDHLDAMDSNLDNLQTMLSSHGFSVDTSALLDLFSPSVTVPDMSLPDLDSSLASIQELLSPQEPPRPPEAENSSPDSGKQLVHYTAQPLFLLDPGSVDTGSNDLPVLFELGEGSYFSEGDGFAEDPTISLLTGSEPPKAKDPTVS
Summary of the method: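 Using HepG2 with transfected cis-driven reporter constructs, compound effects on endogenous factor activity are scored as reporter mRNA change at 24 h. Detection: RT-PCR, HpaI digestion, capillary electrophoresis; bidirectional fitting to DMSO.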

[17] = ATG_MRE_CIS: Attagene CIS-FACTORIAL HepG2 Assay for human Metal Responsive Element (MRE) (AID 2282954); conditions: HepG2 MRE cis-reporter transcription, Attagene multiplex; actives raise or lower the signal
Summary of the method: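 HepG2 cells transiently transfected with cis-element-driven reporter units; mRNA measured 24 h after dosing. Reporter transcripts quantified by RT-PCR, FAM labelling, HpaI digestion and capillary electrophoresis; bidirectional fit versus DMSO.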

[18] = ATG_PBREM_CIS: Attagene CIS-FACTORIAL HepG2 Assay for human Phenobarbital-responsive Enhancer Module (PBREM) (AID 2282955); conditions: HepG2 PBREM cis-reporter, Attagene multiplexed transcription; actives raise or lower the signal
Summary of the method: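 Readout: reporter mRNA, fluorescent RT-PCR fragments separated by capillary electrophoresis. System: HepG2 transiently transfected with cis-regulated reporter units. Exposure: 24 h. Analysis: bidirectional, DMSO baseline.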

[19] = ATG_ISRE_CIS: Attagene CIS-FACTORIAL HepG2 Assay for human Interferon Regulatory Factor 1 (IRF1) binding to an Interferon-Stimulated Response Element (ISRE) (AID 2282948); conditions: HepG2 ISRE cis-reporter (Attagene), mRNA transcription readout; actives raise or lower the signal
Summary of the method: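 HepG2 cells transiently transfected with multiplexed cis-promoter reporter units; after 24 h compound exposure, reporter mRNA quantified by RT-PCR, FAM labelling, HpaI digestion and capillary electrophoresis. Bidirectional fit versus DMSO baseline.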

Measured: AC50

CCOC(=O)[C@@H](C)Oc1ccc(Oc2nc3ccc(Cl)cc3o2)cc1
not listed: [19]
inactive: all other assays above

CCOC(=O)CN
not listed: [17]
inactive: all other assays above

Oc1c(Cl)cc(Cl)c(Cl)c1Cc1c(O)c(Cl)cc(Cl)c1Cl
active: [3] 11.1 µM | [5] 0.878 µM | [19] 6 µM | [16] 17.1 µM | [17] 9.9 µM | [18] 1.12 µM
not listed: [14]
inactive: all other assays above

C=C1C[C@]23C[C@@]1(O)CC[C@H]2[C@@]12C=C[C@H](O)[C@@](C)(C(=O)O1)[C@H]2[C@@H]3C(=O)O
not listed: [13] | [16]
inactive: all other assays above
